# Experimental data reported in PubChem BioAssay AID1159580 (chemical genetic matrix, 2015).
# Among all 5,500 compounds or so, about 2,000 (36%) were called active. Not shown: some 18% with an inconclusive outcome. The list shows a part of the results. Unmarked numbers belong to inactive results. Cut-off read from the data, not from the text of the source: active = normalized growth mostly below about 0.91 (no sharp cut-off); inconclusive = no clear call, values can overlap the other calls; inactive = mostly above about 0.92.
# Experiment: chemical genetic growth profiling, strain panel (AID 1159580);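 note: tested at 20 µM; growth read once vehicle control cultures reached saturation at 30 °C; 1 = growth at the plate median or of vehicle wells; lower values mean less growth of the strain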
# Conditions: S. cerevisiae deletion strains, growth OD
# [1] = locus YAR019C, strain CDC15, hits give low values
# [2] = locus YBL105C, strain PKC1, hits give low values
# [3] = locus YBR135W, strain CKS1, hits give low values
# [4] = locus YBR136W, strain MEC1, hits give low values
# [5] = locus YBR160W, strain CDC28, hits give low values
# [6] = locus YDL017W, strain CDC7, hits give low values
# [7] = locus YDL028C, strain MPS1, hits give low values
# [8] = locus YDL101C, strain DUN1, hits give low values
# [9] = locus YDL108W, strain KIN28, hits give low values
# [10] = locus YDL132W, strain cdc53, hits give low values
# [11] = locus YDL214C, strain PRR2, hits give low values
# [12] = locus YDR052C, strain DBF4, hits give low values
# [13] = locus YDR054C, strain cdc34, hits give low values
# [14] = locus YDR226W, strain ADK1, hits give low values
# [15] = locus YDR477W, strain SNF1, hits give low values
# [16] = locus YER123W, strain YCK3, hits give low values
# [17] = locus YER133W, strain GLC7, hits give low values
# [18] = locus YFL009W, strain cdc4, hits give low values
# [19] = locus YFL029C, strain CAK1, hits give low values
# [20] = locus YFR003C, strain YPI1, hits give low values
# [21] = locus YFR019W, strain FAB1, hits give low values
# [22] = locus YFR028C, strain CDC14, hits give low values
# [23] = locus YGR040W, strain KSS1, hits give low values
# [24] = locus YGR052W, strain FMP48, hits give low values
# [25] = locus YGR092W, strain DBF2, hits give low values
# [26] = locus YHR030C, strain SLT2, hits give low values
# [27] = locus YHR079C, strain IRE1, hits give low values
# [28] = locus YHR082C, strain KSP1, hits give low values
# [29] = locus YHR205W, strain SCH9, hits give low values
# [30] = locus YIL147C, strain SLN1, hits give low values
# [31] = locus YJL095W, strain BCK1, hits give low values
# [32] = locus YJL128C, strain PBS2, hits give low values
# [33] = locus YJL157C, strain FAR1, hits give low values
# [34] = locus YJR016C, strain ILV3, hits give low values
# [35] = locus YJR066W, strain TOR1 (second series), hits give low values
# [36] = locus YJR066W, strain TOR1, hits give low values
# [37] = locus YKL048C, strain ELM1, hits give low values
# [38] = locus YKL067W, strain YNK1, hits give low values
# [39] = locus YKL101W, strain HSL1, hits give low values
# [40] = locus YKL193C, strain SDS22, hits give low values
# [41] = locus YKL203C, strain TOR2, hits give low values
# [42] = locus YLR113W, strain HOG1, hits give low values
# [43] = locus YLR133W, strain CKI1, hits give low values
# [44] = locus YLR403W, strain SFP1, hits give low values
# [45] = locus YML070W, strain DAK1, hits give low values
# [46] = locus YMR001C, strain CDC5, hits give low values
# [47] = locus YMR205C, strain PFK2 (second series), hits give low values
# [48] = locus YMR277W, strain FCP1, hits give low values
# [49] = locus YNL006W, strain LST8, hits give low values
# [50] = locus YNL020C, strain ARK1, hits give low values
# [51] = locus YNL161W, strain CBK1, hits give low values
# [52] = locus YNL183C, strain NPR1, hits give low values
# [53] = locus YNL207W, strain RIO2, hits give low values
# [54] = locus YNL222W, strain SSU72, hits give low values
# [55] = locus YNL307C, strain MCK1 (second series), hits give low values
# [56] = locus YOL078W, strain AVO1, hits give low values
# [57] = locus YOL136C, strain PFK27, hits give low values
# [58] = locus YOR061W, strain CKA2, hits give low values
# [59] = locus YOR119C, strain RIO1, hits give low values
# [60] = locus YOR231W, strain MKK1, hits give low values
# [61] = locus YOR329C, strain SCD5, hits give low values
# [62] = locus YPL031C, strain PHO85, hits give low values
# [63] = locus YPL153C, strain RAD53, hits give low values
# [64] = locus YPL204W, strain HRR25, hits give low values
# [65] = locus YPL209C, strain IPL1, hits give low values
# [66] = locus YPL256C, strain CLN2, hits give low values
# [67] = locus YPR025C, strain CCL1, hits give low values
# [68] = locus YPR106W, strain ISR1, hits give low values
# [69] = locus YPR111W, strain DBF20, hits give low values
# [70] = strain NNK1, hits give low values
# [71] = strain TSCII, hits give low values
structure (smiles),measurement,setting,value
CC(=O)Oc1cc(C(C)C)c(OCCN(C)C)cc1C,normalized growth,"locus YAL040C, strain CLN3, hits give low values",1.01
same,normalized growth,"locus YCL061C, strain MRC1 (second series), hits give low values",1.01
same,normalized growth,"locus YDR150W, strain NUM1, hits give low values",1
same,normalized growth,"locus YDR363W, strain ESC2, hits give low values",1.01
same,normalized growth,"locus YER002W, strain NOP16, hits give low values",1.03
same,normalized growth,"locus YNL175C, strain NOP13, hits give low values",1.01
same,normalized growth,"locus YNL197C, strain WHI3, hits give low values",1.01
same,normalized growth,"locus YNL224C, strain SQS1, hits give low values",1
same,normalized growth,"locus YOR083W, strain WHI5 (second series), hits give low values",1.01
same,normalized growth,"locus YPL055C, strain LGE1, hits give low values",1.01
CCn1nc(C)cc1-c1nnc(Sc2ncc([N+](=O)[O-])s2)n1C,normalized growth,[1],0.964
same,normalized growth,[2],0.968
same,normalized growth,[3],0.967
same,normalized growth,[4],0.962
same,normalized growth,[5],0.956
same,normalized growth,[6],0.974
same,normalized growth,[7],0.961
same,normalized growth,[8],0.983
same,normalized growth,[9],0.945
same,normalized growth,[10],0.966
same,normalized growth,[11],0.981
same,normalized growth,[12],0.988
same,normalized growth,[13],0.975
same,normalized growth,[14],0.959
same,normalized growth,[15],0.95
same,normalized growth,[16],0.93
same,normalized growth,[17],0.995
same,normalized growth,[18],0.958
same,normalized growth,[19],0.954
same,normalized growth,[20],0.971
same,normalized growth,[21],0.974
same,normalized growth,[22],0.968
same,normalized growth,[23],0.954
same,normalized growth,[24],1.02
same,normalized growth,[25],0.92
same,normalized growth,[26],1.03
same,normalized growth,[27],0.963
same,normalized growth,[28],1.01
same,normalized growth,[29],0.956
same,normalized growth,[30],0.967
same,normalized growth,[31],0.933
same,normalized growth,[32],0.94
same,normalized growth,[33],0.957
same,normalized growth,[34],0.967
same,normalized growth,[35],0.971
same,normalized growth,[36],0.921
same,normalized growth,[37],0.99
same,normalized growth,[38],1
same,normalized growth,[39],0.985
same,normalized growth,[40],0.962
same,normalized growth,[41],1.07
same,normalized growth,[42],0.971
same,normalized growth,[43],0.958
same,normalized growth,[44],0.959
same,normalized growth,[45],0.959
same,normalized growth,[46],0.961
same,normalized growth,[47],0.996
same,normalized growth,[48],0.95
same,normalized growth,[49],0.967
same,normalized growth,[50],0.968
same,normalized growth,[51],0.975
same,normalized growth,[52],1.04
same,normalized growth,[53],0.985
same,normalized growth,[54],0.951
same,normalized growth,[55],0.945
same,normalized growth,[56],0.965
same,normalized growth,[57],0.955
same,normalized growth,[58],0.98
same,normalized growth,[59],1.05
same,normalized growth,[60],0.927
same,normalized growth,[61],0.975
same,normalized growth,[62],0.968
same,normalized growth,[63],0.96
same,normalized growth,[64],0.965
same,normalized growth,[65],0.974
same,normalized growth,[66],0.984
same,normalized growth,[67],0.965
same,normalized growth,[68],0.96
same,normalized growth,[69],0.978
same,normalized growth,[70],0.984
same,normalized growth,[71],0.963
CCC(C)Cn1c(Sc2ncc([N+](=O)[O-])s2)n[nH]c1=O (configuration not stated),normalized growth,[1],0.853 (active)
same,normalized growth,[2],0.893 (active)
same,normalized growth,[3],0.867 (active)
same,normalized growth,[4],0.888 (active)
same,normalized growth,[5],0.894 (active)
same,normalized growth,[6],0.895 (active)
same,normalized growth,[7],0.895
same,normalized growth,[8],0.932
same,normalized growth,[9],0.878 (active)
same,normalized growth,[10],0.849 (active)
same,normalized growth,[11],0.794
same,normalized growth,[12],0.93
same,normalized growth,[13],0.825 (active)
same,normalized growth,[14],0.884 (active)
same,normalized growth,[15],0.711
same,normalized growth,[16],0.649
same,normalized growth,[17],0.69 (active)
same,normalized growth,[18],0.844 (active)
same,normalized growth,[19],0.848 (active)
same,normalized growth,[20],0.901 (active)
same,normalized growth,[21],0.838
same,normalized growth,[22],0.888 (active)
same,normalized growth,[23],0.751
same,normalized growth,[24],0.776
same,normalized growth,[25],0.469 (active)
same,normalized growth,[26],0.772 (active)
same,normalized growth,[27],0.657
same,normalized growth,[28],0.926
same,normalized growth,[29],0.806
same,normalized growth,[30],0.896
same,normalized growth,[31],0.651
same,normalized growth,[32],0.938
same,normalized growth,[33],0.763
same,normalized growth,[34],0.877 (active)
same,normalized growth,[35],0.492 (active)
same,normalized growth,[36],0.778
same,normalized growth,[37],0.963
same,normalized growth,[38],0.792
same,normalized growth,[39],0.838
same,normalized growth,[40],0.849 (active)
same,normalized growth,[41],0.795
same,normalized growth,[42],0.598 (active)
same,normalized growth,[43],0.805
same,normalized growth,[44],0.56 (active)
same,normalized growth,[45],0.759
same,normalized growth,[46],0.88 (active)
same,normalized growth,[47],0.844
same,normalized growth,[48],0.846 (active)
same,normalized growth,[49],0.894 (active)
same,normalized growth,[50],0.826
same,normalized growth,[51],0.875 (active)
same,normalized growth,[52],0.652
same,normalized growth,[53],0.867 (active)
same,normalized growth,[54],0.865 (active)
same,normalized growth,[55],0.714
same,normalized growth,[56],0.856 (active)
same,normalized growth,[57],0.766
same,normalized growth,[58],0.85
same,normalized growth,[59],0.735
same,normalized growth,[60],0.722
same,normalized growth,[61],0.908
same,normalized growth,[62],0.674
same,normalized growth,[63],0.657 (active)
same,normalized growth,[64],0.683
same,normalized growth,[65],0.891 (active)
same,normalized growth,[66],0.695 (active)
same,normalized growth,[67],0.888 (active)
same,normalized growth,[68],0.943
same,normalized growth,[69],0.938
same,normalized growth,[70],0.932
same,normalized growth,[71],0.85 (active)
